Laboratory results published in PubChem BioAssay AID1159580 (chemical genetic matrix, 2015).
Where “and” joins values, the source holds several entries; their conditions need not be identical. Identical values can stand only once. The whole screen tested about 5,500 compounds, of which about 2,000 (36%) were called active. About 18% were inconclusive and are not listed. Cut-off read from the data, not from the text of the source: active = normalized growth mostly below about 0.91 (no sharp cut-off); inconclusive = no clear call, values can overlap the other calls; inactive = mostly above about 0.92. The list shows a part of the results.

Assay: chemical genetic growth profiling, strain panel (AID 1159580);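 note: tested at 20 µM; growth read once vehicle control cultures reached saturation at 30 °C; 1 = growth at the plate median or of vehicle wells; lower values mean less growth of the strain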
Conditions: growth OD

Measured: normalized growth

COC(=O)COc1ccc(Cl)cc1Cl
inactive: S. cerevisiae deletion strains, locus YAL013W, strain DEP1, hits give low values 1 | S. cerevisiae deletion strains, locus YBR021W, strain FUR4, hits give low values 1.01 | S. cerevisiae deletion strains, locus YBR229C, strain ROT2, hits give low values 1.01 | S. cerevisiae deletion strains, locus YCL029C, strain bik1, hits give low values 1.02 | S. cerevisiae deletion strains, locus YDL035C, strain GPR1, hits give low values 1.02 | S. cerevisiae deletion strains, locus YDL074C, strain BRE1, hits give low values 1.03 | S. cerevisiae deletion strains, locus YDL101C, strain DUN1, hits give low values 1.01 | S. cerevisiae deletion strains, locus YDL134C, strain PPH21, hits give low values 1.01 | S. cerevisiae deletion strains, locus YDL185W, strain tfp1, hits give low values 1.01 | S. cerevisiae deletion strains, locus YDL192W, strain arf1, hits give low values 1.02 | S. cerevisiae deletion strains, locus YDR101C, strain arx1, hits give low values 1.02 | S. cerevisiae deletion strains, locus YDR150W, strain NUM1, hits give low values 1 | S. cerevisiae deletion strains, locus YDR162C, strain NBP2, hits give low values 0.996 | S. cerevisiae deletion strains, locus YDR318W, strain mcm21, hits give low values 1.02 | S. cerevisiae deletion strains, locus YDR388W, hits give low values 1.02 | S. cerevisiae deletion strains, locus YDR502C, strain sam2, hits give low values 1.02 | S. cerevisiae deletion strains, locus YEL061C, strain CIN8, hits give low values 1 | S. cerevisiae deletion strains, locus YER110C, hits give low values 1.01 | S. cerevisiae deletion strains, locus YER155C, strain BEM2, hits give low values 1 | S. cerevisiae deletion strains, locus YER167W, strain BCK2, hits give low values 1 | S. cerevisiae deletion strains, locus YGL078C, strain dbp3, hits give low values 1.01 | S. cerevisiae deletion strains, locus YGL086W, strain mad1, hits give low values 1 | S. cerevisiae deletion strains, locus YGL248W, strain PDE1, hits give low values 1.01 | S. cerevisiae deletion strains, locus YGR078C, strain PAC10, hits give low values 1.02 | S. cerevisiae deletion strains, locus YGR135W, strain pre9, hits give low values 1.02 | S. cerevisiae deletion strains, locus YGR229C, strain SMI1, hits give low values 1.01 | S. cerevisiae deletion strains, locus YGR252W, strain gcn5, hits give low values 1.04 | S. cerevisiae deletion strains, locus YHR030C, strain SLT2, hits give low values 1.01 and 1.04 | S. cerevisiae deletion strains, locus YHR079C, strain IRE1 (second series), hits give low values 1.01 | S. cerevisiae deletion strains, locus YHR079C, strain IRE1, hits give low values 1.03 | S. cerevisiae deletion strains, locus YHR094C, strain hxt1, hits give low values 1.02 | S. cerevisiae deletion strains, locus YHR129C, strain ARP1, hits give low values 1.01 | S. cerevisiae deletion strains, locus YHR200W, strain rpn10, hits give low values 1.01 | S. cerevisiae deletion strains, locus YIL066C, strain RNR3, hits give low values 1.02 | S. cerevisiae deletion strains, locus YIL073C, strain SPO22, hits give low values 1.08 | S. cerevisiae deletion strains, locus YIL125W, strain kgd1, hits give low values 1.01 | S. cerevisiae deletion strains, locus YIR030C, strain dcg1, hits give low values 1.02 | S. cerevisiae deletion strains, locus YJL095W, strain BCK1, hits give low values 1 and 1.05 | S. cerevisiae deletion strains, locus YJL134W, strain LCB3, hits give low values 1 | S. cerevisiae deletion strains, locus YJL168C, strain set2, hits give low values 1.02 | S. cerevisiae deletion strains, locus YJL187C, strain SWE1 (second series), hits give low values 1.01 | S. cerevisiae deletion strains, locus YJR043C, strain POL32, hits give low values 1.01 | S. cerevisiae deletion strains, locus YJR066W, strain TOR1, hits give low values 0.975 | S. cerevisiae deletion strains, locus YJR075W, strain HOC1, hits give low values 1.01 | S. cerevisiae deletion strains, locus YKL009W, strain mrt4, hits give low values 1.03 | S. cerevisiae deletion strains, locus YKL068W, hits give low values 1.01 | S. cerevisiae deletion strains, locus YKL085W, strain MDH1 (second series), hits give low values 0.993 | S. cerevisiae deletion strains, locus YKL085W, strain MDH1, hits give low values 0.993 | S. cerevisiae deletion strains, locus YKL190W, strain CNB1, hits give low values 1.01 | S. cerevisiae deletion strains, locus YKR001C, strain vps1, hits give low values 1.04 | S. cerevisiae deletion strains, locus YLR039C, strain RIC1, hits give low values 1.02 | S. cerevisiae deletion strains, locus YLR058C, strain SHM2, hits give low values 1.02 | S. cerevisiae deletion strains, locus YLR102C, strain apc9, hits give low values 1.01 | S. cerevisiae deletion strains, locus YLR113W, strain HOG1, hits give low values 0.974 | S. cerevisiae deletion strains, locus YLR262C, strain YPT6, hits give low values 1.06 | S. cerevisiae deletion strains, locus YLR268W, strain sec22, hits give low values 1.03 | S. cerevisiae deletion strains, locus YLR330W, strain CHS5, hits give low values 1.01 | S. cerevisiae deletion strains, locus YLR342W, strain FKS1 (second series), hits give low values 1.01 | S. cerevisiae deletion strains, locus YLR371W, strain rom2, hits give low values 1.01 | S. cerevisiae deletion strains, locus YLR418C, strain cdc73, hits give low values 1.04 | S. cerevisiae deletion strains, locus YML016C, strain PPZ1, hits give low values 1.01 | S. cerevisiae deletion strains, locus YML032C, strain rad52, hits give low values 1.02 | S. cerevisiae deletion strains, locus YML124C, strain tub3, hits give low values 1.02 | S. cerevisiae deletion strains, locus YMR078C, strain ctf18, hits give low values 1.03 | S. cerevisiae deletion strains, locus YMR223W, strain ubp8, hits give low values 1.02 | S. cerevisiae deletion strains, locus YMR263W, strain SAP30, hits give low values 1 | S. cerevisiae deletion strains, locus YMR307W, strain GAS1, hits give low values 1.02 | S. cerevisiae deletion strains, locus YNL067W, strain RPL9B, hits give low values 1 | S. cerevisiae deletion strains, locus YNL128W, strain TEP1, hits give low values 1.01 | S. cerevisiae deletion strains, locus YNL153C, strain GIM3, hits give low values 1.01 | S. cerevisiae deletion strains, locus YNL183C, strain NPR1, hits give low values 0.969 | S. cerevisiae deletion strains, locus YNL233W, strain BNI4, hits give low values 1 | S. cerevisiae deletion strains, locus YNL250W, strain rad50, hits give low values 1.01 | S. cerevisiae deletion strains, locus YNL271C, strain bni1, hits give low values 1 | S. cerevisiae deletion strains, locus YNL298W, strain CLA4, hits give low values 1.04 | S. cerevisiae deletion strains, locus YNL307C, strain MCK1, hits give low values 1.03 | S. cerevisiae deletion strains, locus YNL322C, strain KRE1, hits give low values 1.01 | S. cerevisiae deletion strains, locus YNR052C, strain pop2, hits give low values 1.03 | S. cerevisiae deletion strains, locus YOL006C, strain TOP1, hits give low values 1.02 | S. cerevisiae deletion strains, locus YOL012C, strain htz1 1.19 | S. cerevisiae deletion strains, locus YOL147C, strain pex11, hits give low values 1.01 | S. cerevisiae deletion strains, locus YOR061W, strain CKA2, hits give low values 0.997 | S. cerevisiae deletion strains, locus YOR069W, strain VPS5, hits give low values 1 | S. cerevisiae deletion strains, locus YOR136W, strain idh2, hits give low values 1.02 | S. cerevisiae deletion strains, locus YOR144C, strain elg1, hits give low values 1.02 | S. cerevisiae deletion strains, locus YOR184W, strain ser1, hits give low values 1.03 | S. cerevisiae deletion strains, locus YOR231W, strain MKK1, hits give low values 1.04 | S. cerevisiae deletion strains, locus YOR316C, strain cot1, hits give low values 1.01 | S. cerevisiae deletion strains, locus YPL055C, strain LGE1, hits give low values 1.02 | S. cerevisiae deletion strains, locus YPL241C, strain CIN2, hits give low values 1 | S. cerevisiae deletion strains, locus YPL256C, strain CLN2, hits give low values 1.05 | S. cerevisiae deletion strains, locus YPR119W, strain clb2, hits give low values 1.01 | S. cerevisiae deletion strains, locus YPR141C, strain kar3, hits give low values 1.01 | S. cerevisiae deletion strains, locus YPR163C, strain tif3, hits give low values 1.02 | S. cerevisiae deletion strains, locus YPR167C, strain met16, hits give low values 1.01 | S. cerevisiae deletion strains, strain wtn01, hits give low values 1.01 | S. cerevisiae strains, strain wild type, hits give low values 1
